Each structure is given as a SMILES string. Hit rate of the full screen: of about 360,000 compounds, about 11,000 (3.1%) were called active. This is one part of a sample in which actives are shown more often than they occur. Unmarked numbers belong to inactive results. No stated cut-off is given here; in the data, active means activity change below about -30%; inactive means the rest.
On the % scale 0 is the no-effect control and ±100 the full control effect.

Chain of D(1A) dopamine receptor (Homo sapiens) (P21728 whole entry, looked up): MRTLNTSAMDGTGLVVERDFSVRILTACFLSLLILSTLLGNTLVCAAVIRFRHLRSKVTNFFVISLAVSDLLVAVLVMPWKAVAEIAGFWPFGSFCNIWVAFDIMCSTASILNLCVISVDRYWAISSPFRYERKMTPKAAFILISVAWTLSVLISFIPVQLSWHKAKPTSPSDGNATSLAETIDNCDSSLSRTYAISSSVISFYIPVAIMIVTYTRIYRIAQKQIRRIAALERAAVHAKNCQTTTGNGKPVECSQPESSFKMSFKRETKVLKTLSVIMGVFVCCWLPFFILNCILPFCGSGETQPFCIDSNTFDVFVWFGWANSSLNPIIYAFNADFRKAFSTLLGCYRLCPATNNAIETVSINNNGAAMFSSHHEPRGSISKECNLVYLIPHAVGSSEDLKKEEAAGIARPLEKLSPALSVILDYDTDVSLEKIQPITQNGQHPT

This assay concerns the target D(1A) dopamine receptor (Homo sapiens) (UniProt P21728). The assay is described as follows: Antagonist of Human D 1 Dopamine Receptor: qHTS. To be noted: HEK293 TREx D1 cells, calcium flux, dopamine EC80; at 10 µM; hits give low values. In a few lines: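 Using tetracycline-induced force-coupled D1 Hek293 cells and a calcium dye, signals were followed for 180 s after compound, then for 180 s after EC80 dopamine, to detect inhibitors.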
Regarding `Cc1ccc(S(=O)(=O)c2nc(-c3ccco3)oc2SCC(=O)Nc2ccc(F)cc2)cc1`, the activity change, negative = inhibition is -3.5%.
In the case of `COc1ccccc1CN(C)C(=O)C1(c2ccc(Cl)cc2)CC1` it was -0.3%; in that of `O=C(c1ccc(Br)cc1)N(Cc1cccs1)c1ccc(F)cc1`, -5.47%.
As to `CC(C)C[C@H](CO)Nc1nc(N(C)c2cccc(Cl)c2)c2ncn(C(C)C)c2n1`, the activity change, negative = inhibition was -34% (active).
As to `CCOC(=O)c1ccc(NC(=O)CCS(=O)(=O)c2ccc3c(c2)oc(=O)n3C)cc1`, the activity change, negative = inhibition is -34.1% (active).
Regarding `CN(C)CCOC(=O)C(c1ccccc1)C1(O)CCCC1` (configuration not stated), the activity change, negative = inhibition was -42.6% (active).
To `Cc1cccc(-n2ccnc2SCC(=O)Nc2cc(C(F)(F)F)ccc2Cl)c1` belongs -5.92%.
As for `CCOC(=O)c1ccc(N2C(=O)c3n[nH]c(-c4ccco4)c3C2c2ccc(O)cc2)cc1` (configuration not stated), the activity change, negative = inhibition is 13%.
In the case of `CCOc1ccccc1CNC(=O)c1ccc(-n2c(C)cc3c2CCC(C)C3)cc1` (configuration not stated) it was 6.61%; in that of `Cc1ccc(C(=O)Nc2cc3c(cc2N2CCCC2)n(C)c(=O)c(=O)n3C)cc1`, 16%.
As to `CC(OC(=O)CCCc1c[nH]c2ccccc12)C(=O)Nc1ccc(S(N)(=O)=O)cc1` (configuration not stated), the activity change, negative = inhibition is 8.67%.
With `CC1CCN(c2nc3ccc(C(=O)N4CCN(c5ccccc5)CC4)cc3s2)CC1`, the activity change, negative = inhibition is 4.36%.
For `CC(=O)NCC(=O)N1CCC(n2nccc2NC(=O)CCCc2ccccc2)CC1`, the activity change, negative = inhibition is -10.3%.
Consider `O=C(Nc1cc(C(F)(F)F)ccc1Cl)c1ccc2c(c1)CCN2S(=O)(=O)c1ccccc1`, for which the activity change, negative = inhibition was 3.06%.
In the case of `COc1cc(OC)c(OC)cc1/C=C/c1nc2ccccc2c(=O)n1-c1ccc(Br)c(C)c1` it was 0.553%.
For the compound `COc1ccc(C2NC(=O)N(C)C3=C2C(=O)N(c2ccc(C(=O)O)cc2)C3)cc1` (configuration not stated), the activity change, negative = inhibition was -10.6%.
To `C/C(=N\NC(=O)C1(C)CC1(Br)Br)c1ccc(C)cc1C` (configuration not stated) belongs -58.1% (active).
To `Cn1c(SCc2ccc(F)cc2)nnc1-c1ccncc1` belongs 5.13%; to `COc1ccc(C(=O)Nc2onc3c2CCCC3)cc1`, -17.5%; to `CCCC(=O)Nc1ccc2oc(-c3ccc(O)c(Br)c3)nc2c1`, -6.2%.
To `Cn1c(=O)sc2cc(NS(=O)(=O)c3ccc(C(C)(C)C)cc3)ccc21` belongs 6.14%.
For `Cc1cccc(CNC(=O)c2cnc3sc(N4CCCCC4)nn3c2=O)c1`, the activity change, negative = inhibition is 1.97%.
In the case of `CC(=O)N(OCc1ccc(OC(C)C)c(Cl)c1)C(C)=O` it was -4.21%.
For `O=C(CN1C(=O)COc2ccccc21)NCCN1CCc2ccccc2C1`, the activity change, negative = inhibition is -39.4% (active).
In the case of `Cc1ccc(Cn2c(=O)n(-c3ccc(C)cc3)c(=O)c3c2c2cc(C)ccc2n3C)cc1` it was -3.86%; in that of `S=C(NCC1COc2ccccc2O1)Nc1ccc(Br)cc1` (configuration not stated), -47.7% (active).
To `COc1ccc(-c2nc(SCC(=O)N3CCCCC3C)n[nH]2)cc1` (configuration not stated) belongs 9.65%.
In the case of `N#Cc1cccc(NC(=O)CN2CCCCCC2)c1` it was -7.3%.
With `Cc1ccc(CN(C(=O)c2ccccc2[N+](=O)[O-])c2ccccn2)cc1`, the activity change, negative = inhibition was -7.2%.
Turning to `O=C(NCc1nnc(C(=O)Nc2ccc(C(F)(F)F)cc2Cl)o1)c1ccccc1`, the activity change, negative = inhibition is -10%.
On to `CCc1ccc(NC(=O)CN2C(=O)CCSc3ccc(S(=O)(=O)N4CCCC4)cc32)cc1`, for which the activity change, negative = inhibition is 4.1%.
For `Cc1ccc(S(=O)(=O)N2CCC(C(=O)Nc3cc(C)ccc3C)CC2)cc1`, the activity change, negative = inhibition was 7.91%.
To `CC(C)N(Cc1ccccc1)C(=S)Nc1ccc(OC(F)F)cc1` belongs -4.75%; to `COc1cccc(CNC(=O)Cn2c(=O)c3cccn3c3ccc(F)cc32)c1OC`, 4%.
Consider `COc1c(Cl)cc(C(=O)N(Cc2ccccc2F)C2CCS(=O)(=O)C2)cc1Cl` (configuration not stated), for which the activity change, negative = inhibition was -0.91%.
In the case of `COc1ccccc1CSc1ncc(-c2ccc([N+](=O)[O-])cc2)[nH]1` it was -37.4% (active); in that of `Cc1c(C(=O)Nc2cccc(-c3nnc4n3CCCCC4)c2)oc2ccccc12`, -14.2%; in that of `COc1cc(C(=S)N2CCOCC2)cc(OC)c1OC(=O)c1cc([N+](=O)[O-])cc([N+](=O)[O-])c1`, -2.9%.
As for `C=Cc1ccc(Cn2c(C(=O)OC)cc3sc(C)cc32)cc1`, the activity change, negative = inhibition is 21.5%.
In the case of `COc1ccccc1N1CCN(c2ccc(=O)n(CC(=O)NCc3ccc(OC(C)C)cc3)n2)CC1` it was 23.5%; in that of `CCOC(=O)CSc1nnc(NC(=O)c2cccc(S(=O)(=O)N3CCCCC3)c2)s1`, -31.1% (active).
In the case of `COc1cc(NS(=O)(=O)c2ccc(NC(=S)NC(=O)c3ccc(Br)cc3)cc2)ncn1` it was -8.88%; in that of `CC(C)CCN(C(=O)Nc1ccc(Cl)c(Cl)c1)C(C)c1cccs1` (configuration not stated), -22.4%.
To `Cn1c(=O)oc2cc(S(=O)(=O)N3CCC(C(=O)Nc4ccc(OC(F)(F)F)cc4)CC3)ccc21` belongs -36.4% (active); to `Cc1ccc(Cl)cc1NC(=O)Cc1ccc(-n2c(C)nc3cccnc32)cc1`, 13%.
On to `CCc1cc(C(=O)Nc2nnc(C3CC3)s2)sc1C`, for which the activity change, negative = inhibition was 5.22%.
In the case of `CC1CCC(N2CC(=O)N(CCC3=CCCCC3)C(c3ccc(F)cc3)C2=O)CC1` (configuration not stated) it was -13.9%; in that of `CCC(CC)c1nn2cc(-c3ccccc3)nc2s1`, 14.7%.
For `CCN(CC)CCC(c1ccc2c(c1)OCO2)c1c(OC)cc(OC)c2c(-c3ccccc3)cc(=O)oc12` (configuration not stated), the activity change, negative = inhibition was -32.2% (active).
In the case of `CN(CC(=O)Nc1ccc(Cl)cc1)C(=O)c1ccc(COc2ccccc2)cc1` it was 3.34%; in that of `CCOc1ccc(C(=O)Nc2ccc3nc4c(c(Nc5ccccc5OC)c3c2)CCCC4)cc1`, -7.4%; in that of `CSc1nc(=O)c2c(n1C)NC(=O)CC2c1ccccc1OC(C)C` (configuration not stated), 2.77%.
To `CCc1cc2c(-c3ccccc3)cc(=O)oc2c2c1OCN(Cc1ccc(C)cc1)C2` belongs -3.71%; to `COc1cc(C(=O)OCc2ccc([N+](=O)[O-])cc2)cc(OC)c1OC`, -36.8% (active).
With `Cc1ccc(Nc2c(-c3ccc(Cl)cc3)nc3sccn23)c(C)c1`, the activity change, negative = inhibition is -21.4%.
Take `CC(=O)c1cc(NC(=O)c2ccccc2)c(=O)oc1/C=C/N(C)C`: the activity change, negative = inhibition was 0.591%.
In the case of `COc1ccc(OC)c(-n2nnc3c(sc4nc(C)c(Br)c(C)c43)c2=O)c1` it was -6.84%.
In the case of `CCOc1ccc(CNC(=O)C2CCN(c3nnc(-n4cccc4CNc4ccc(C)cc4)s3)CC2)cc1OC` it was 4.12%; in that of `Cc1ccc(CNC(=O)CCNS(=O)(=O)c2ccc3c(c2)oc(=O)n3C)cc1`, -2.95%; in that of `COc1ccc(-c2cc(C(F)(F)F)n3nc(-c4ccccc4)cc3n2)cc1OC`, 6.49%.
On to `O=S1(=O)CCC(NC(=S)SCc2ccccc2Br)C1` (configuration not stated), for which the activity change, negative = inhibition is -63% (active).
For `O=C(NC1CCCCC1)c1ccc2c(c1)N(Cc1ccc(Cl)cc1)C(=O)c1ccccc1S2=O` (configuration not stated), the activity change, negative = inhibition was -15.6%.
In the case of `Cc1ccc(NC(=O)c2nc(S(=O)(=O)Cc3cccc(C)c3)ncc2Cl)cc1` it was -29.3%; in that of `CCOc1cccc(OCCCOc2cccc3cccnc23)c1`, 7.73%.
In the case of `CCOC(=O)C1=C(c2ccccc2)Nc2ncnn2C1c1ccc(Cl)cc1` (configuration not stated), the activity change, negative = inhibition is 6.82%.
As for `Cc1c(CNC2CCCCC2)c(C(=O)O)c(C)n1Cc1cccc(Cl)c1`, the activity change, negative = inhibition is -7.13%.
In the case of `CCS(=O)(=O)N1CCc2cc(C(=O)NCc3ccc(C)cc3)ccc21` it was -4.2%; in that of `COc1ccc(S(=O)(=O)N(CC(=O)NCc2ccco2)c2ccc(F)cc2)cc1`, -3.07%.
Take `COc1ccc(NC(=O)C2=NNC(=O)CC2)cc1S(=O)(=O)N1CCCCC1`: the activity change, negative = inhibition is -34.7% (active).
In the case of `CCCN1CN=C(NS(=O)(=O)c2ccc(NC(C)=O)cc2)NC1` it was -3.05%; in that of `COc1ccc(NC(=O)c2sc3nc(-c4cc5cccc(OC)c5oc4=O)[nH]c(=O)c3c2C)cc1`, 7.97%; in that of `Cn1ccc2cc(S(=O)(=O)N3CCCC(C(=O)NCc4ccccc4F)C3)ccc21` (configuration not stated), -17.1%.
Consider `COc1cccc(NC(=O)CN(C)C(C)C(=O)Nc2ccc(C#N)cc2)c1` (configuration not stated), for which the activity change, negative = inhibition is -40.7% (active).
In the case of `CC(=O)Nc1ccc(S(=O)(=O)Oc2ccc(Br)cc2C(=S)N2CCOCC2)cc1` it was 0.681%; in that of `CCOc1ccc(-c2cc3nc(C4CCN(C(=O)OC(C)(C)C)CC4)c(C(=O)Nc4cccc(CC)c4)cn3n2)cc1`, 2.76%; in that of `Cn1cc(CNC(=O)c2ccc(OC3CCN(Cc4ccccn4)CC3)cc2)cn1`, -41.2% (active).
`S=C(NCc1cccs1)Nc1ccc(Cl)cc1`: the activity change, negative = inhibition is -26.2%.
`COc1cc(NC(=O)C2=CC(c3ccc(C)cc3)=NS(=O)(=O)N2C)cc(OC)c1OC`: the activity change, negative = inhibition was -12.9%.
Turning to `COc1ccc(NC(=O)CSc2nnc(-c3nnn(-c4ccc(F)cc4)c3C)o2)cc1`, the activity change, negative = inhibition was -7.41%.
For `O=C1CCCc2c1[nH]c1ccc(Br)cc21`, the activity change, negative = inhibition is 12%.
As for `CCOC(=O)C(Cc1ccccc1)NC(=O)CCc1c(C)nc2c(c(C)nn2-c2ccc(C)c(C)c2)c1C` (configuration not stated), the activity change, negative = inhibition was -20.6%.
To `Cc1ccccc1CNC(=O)CSc1nnc(C)c2c(C)n(-c3ccccc3)nc12` belongs -8.46%; to `COc1ccc(Cn2c(C(=O)O)c(CNCCc3cccs3)c3ccc(OC)cc32)cc1`, 9.72%; to `Cc1ccccc1C(=O)NCc1nc(-c2ccc(Cl)cc2)no1`, -7.49%.
In the case of `CCOc1cc(NC(=S)NCCCOC)c(OCC)cc1NC(=O)c1ccco1` it was -35.1% (active).
In the case of `CCc1nc2ccc(C(=O)N3CCN(c4cc(Cl)ccc4C)CC3)cc2nc1CC` it was 4.25%; in that of `CCOC(=O)[C@@H]1[C@H]2COc3cc(OC)ccc3[C@H]2N2C(=O)N(c3ccc(F)cc3)C(=O)[C@]12C`, -0.628%.

Source of the values: PubChem BioAssay AID504652 (National Center for Advancing Translational Sciences (NCATS), 2011).
